Where “and” joins values, the source holds several entries; their conditions need not be identical. Equal entries are not always repeated. The whole screen tested about 5,500 compounds, of which about 2,000 (36%) were called active. Another 18% or so got no clear call; they are omitted. Cut-off read from the data, not from the text of the source: active = normalized growth mostly below about 0.91 (no sharp cut-off); inconclusive = no clear call, values can overlap the other calls; inactive = mostly above about 0.92. Some of the results follow.
Experiment: chemical genetic growth profiling, strain panel (AID 1159580);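 note: tested at 20 µM; growth read once vehicle control cultures reached saturation at 30 °C; 1 = growth at the plate median or of vehicle wells; lower values mean less growth of the strain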
Conditions: S. cerevisiae deletion strains, growth OD

Measured: normalized growth

NS(=O)(=O)c1cc2c(cc1Cl)NCNS2(=O)=O
inactive: locus YAL013W, strain DEP1, hits give low values 1.01 | locus YAL021C, strain ccr4, hits give low values 1 | locus YAL026C, strain drs2, hits give low values 1.01 | locus YAL030W, strain snc1, hits give low values 1 | locus YAL040C, strain CLN3, hits give low values 1.01 | locus YBL061C, strain skt5, hits give low values 0.995 | locus YBR009C, strain hhf1, hits give low values 0.996 | locus YBR021W, strain FUR4, hits give low values 0.994 | locus YBR023C, strain chs3, hits give low values 0.984 | locus YBR171W, strain sec66, hits give low values 0.997 | locus YBR229C, strain ROT2, hits give low values 1 | locus YBR231C, strain swc5, hits give low values 0.976 | locus YBR279W, strain paf1, hits give low values 0.999 | locus YCL011C, strain gbp2, hits give low values 1 | locus YCL016C, strain dcc1, hits give low values 0.971 | locus YCL029C, strain bik1, hits give low values 0.996 | locus YCL061C, strain MRC1 (second series), hits give low values 1.01 | locus YCL061C, strain MRC1, hits give low values 0.999 | locus YCL069W, strain vba3, hits give low values 0.993 | locus YCR088W, strain abp1, hits give low values 0.995 | locus YDL005C, strain med2, hits give low values 0.984 | locus YDL035C, strain GPR1, hits give low values 1.02 | locus YDL040C, strain nat1, hits give low values 1 | locus YDL074C, strain BRE1, hits give low values 0.989 | locus YDL101C, strain DUN1, hits give low values 1.01 | locus YDL134C, strain PPH21, hits give low values 1.01 | locus YDL185W, strain tfp1, hits give low values 0.998 | locus YDL192W, strain arf1, hits give low values 0.999 | locus YDR001C, strain nth1, hits give low values 0.996 | locus YDR069C, strain doa4, hits give low values 1.03 | locus YDR101C, strain arx1, hits give low values 1.03 | locus YDR137W, strain rgp1, hits give low values 0.97 | locus YDR159W, strain sac3, hits give low values 1 | locus YDR162C, strain NBP2, hits give low values 1.01 | locus YDR195W, strain ref2 0.982 | locus YDR297W, strain sur2, hits give low values 1 | locus YDR318W, strain mcm21, hits give low values 0.991 | locus YDR334W, strain swr1, hits give low values 1 | locus YDR335W, strain msn5, hits give low values 1 | locus YDR363W, strain ESC2, hits give low values 1.02 | locus YDR388W, hits give low values 0.993 | locus YDR392W, strain spt3, hits give low values 0.962 | locus YDR502C, strain sam2, hits give low values 0.994 | locus YEL003W, strain gim4, hits give low values 1.01 | locus YEL037C, strain rad23, hits give low values 0.992 | locus YEL061C, strain CIN8 (second series), hits give low values 0.991 | locus YEL061C, strain CIN8, hits give low values 1 | locus YER002W, strain NOP16, hits give low values 0.996 | locus YER015W, strain faa2, hits give low values 0.983 | locus YER016W, strain bim1, hits give low values 1.01 | locus YER110C, hits give low values 0.998 | locus YER111C, strain swi4, hits give low values 0.992 | locus YER155C, strain BEM2 (second series), hits give low values 1.02 | locus YER155C, strain BEM2, hits give low values 1.01 | locus YER167W, strain BCK2, hits give low values 1 | locus YFR010W, strain ubp6, hits give low values 1 | locus YGL078C, strain dbp3, hits give low values 0.997 | locus YGL086W, strain mad1, hits give low values 0.999 | locus YGL167C, strain pmr1, hits give low values 1 | locus YGL173C, strain kem1, hits give low values 0.996 | locus YGL227W, strain vid30, hits give low values 0.996 | locus YGL240W, strain doc1, hits give low values 1 | locus YGL248W, strain PDE1, hits give low values 1 | locus YGL253W, strain hxk2, hits give low values 1 | locus YGR078C, strain PAC10, hits give low values 1.01 and 0.993 | locus YGR135W, strain pre9, hits give low values 0.984 | locus YGR229C, strain SMI1, hits give low values 1.01 | locus YGR252W, strain gcn5, hits give low values 0.969 | locus YHR013C, strain ard1, hits give low values 0.999 | locus YHR027C, strain rpn1, hits give low values 0.99 | locus YHR030C, strain SLT2, hits give low values 1.01 and 0.971 | locus YHR079C, strain IRE1 (second series), hits give low values 0.996 | locus YHR079C, strain IRE1, hits give low values 0.962 | locus YHR094C, strain hxt1, hits give low values 0.993 | locus YHR129C, strain ARP1, hits give low values 1 | locus YHR142W, strain chs7, hits give low values 0.994 | locus YHR200W, strain rpn10, hits give low values 1 | locus YIL066C, strain RNR3, hits give low values 1.01 | locus YIL073C, strain SPO22, hits give low values 1.01 | locus YIL125W, strain kgd1, hits give low values 0.996 | locus YIR030C, strain dcg1, hits give low values 1 | locus YJL092W, strain hpr5, hits give low values 1 | locus YJL095W, strain BCK1 (second series), hits give low values 1 | locus YJL095W, strain BCK1, hits give low values 1.01 and 0.976 | locus YJL115W, strain asf1, hits give low values 1.01 | locus YJL129C, strain trk1, hits give low values 1 | locus YJL134W, strain LCB3, hits give low values 1.01 | locus YJL154C, strain vps35, hits give low values 0.995 | locus YJL164C, strain tpk1, hits give low values 0.995 | locus YJL166W, strain qcr8, hits give low values 0.999 | locus YJL168C, strain set2, hits give low values 0.993 | locus YJL187C, strain SWE1 (second series), hits give low values 1.01 | locus YJL187C, strain SWE1, hits give low values 0.998 | locus YJR043C, strain POL32, hits give low values 1.02 | locus YJR066W, strain TOR1, hits give low values 0.937 | locus YJR075W, strain HOC1, hits give low values 1.01 | locus YKL009W, strain mrt4, hits give low values 1.01 | locus YKL068W, hits give low values 1 | locus YKL085W, strain MDH1 (second series), hits give low values 0.994 | locus YKL085W, strain MDH1, hits give low values 0.994 | locus YKL160W, strain elf1, hits give low values 0.988 | locus YKL190W, strain CNB1, hits give low values 1.01 | locus YKR001C, strain vps1, hits give low values 1.01 | locus YKR026C, strain gcn3, hits give low values 0.997 | locus YKR091W, strain srl3, hits give low values 0.997 | locus YLL001W, strain dnm1, hits give low values 0.98 | locus YLL026W, hits give low values 1 | locus YLL041C, strain sdh2, hits give low values 0.997 | locus YLR027C, strain aat2, hits give low values 1.01 | locus YLR039C, strain RIC1, hits give low values 0.936 | locus YLR058C, strain SHM2, hits give low values 0.989 | locus YLR102C, strain apc9, hits give low values 0.993 | locus YLR113W, strain HOG1, hits give low values 0.989 | locus YLR221C, strain rsa3, hits give low values 0.963 | locus YLR258W, strain gsy2, hits give low values 0.996 | locus YLR262C, strain YPT6 (second series), hits give low values 0.992 | locus YLR262C, strain YPT6, hits give low values 1.01 | locus YLR268W, strain sec22, hits give low values 0.991 | locus YLR320W, strain mms22, hits give low values 0.998 | locus YLR330W, strain CHS5, hits give low values 1.01 | locus YLR342W, strain FKS1 (second series), hits give low values 1.02 | locus YLR342W, strain FKS1, hits give low values 1 | locus YLR357W, strain rsc2, hits give low values 1.01 | locus YLR370C, strain arc18, hits give low values 0.983 | locus YLR371W, strain rom2, hits give low values 1 | locus YLR384C, strain iki3, hits give low values 0.996 | locus YLR418C, strain cdc73, hits give low values 0.978 | locus YML016C, strain PPZ1, hits give low values 1.01 | locus YML032C, strain rad52, hits give low values 1 | locus YML120C, strain ndi1, hits give low values 0.978 | locus YML124C, strain tub3, hits give low values 0.999 | locus YMR058W, strain fet3, hits give low values 0.998 | locus YMR078C, strain ctf18, hits give low values 0.993 | locus YMR125W, strain sto1, hits give low values 1 | locus YMR129W, hits give low values 0.995 | locus YMR205C, strain PFK2, hits give low values 0.992 | locus YMR223W, strain ubp8, hits give low values 0.985 | locus YMR231W, strain pep5, hits give low values 0.996 | locus YMR263W, strain SAP30, hits give low values 1.01 | locus YMR307W, strain GAS1, hits give low values 0.999 | locus YNL067W, strain RPL9B, hits give low values 1.01 | locus YNL071W, strain lat1, hits give low values 1 | locus YNL128W, strain TEP1, hits give low values 1.02 | locus YNL153C, strain GIM3, hits give low values 1.01 and 1.02 | locus YNL175C, strain NOP13, hits give low values 1.02 | locus YNL183C, strain NPR1, hits give low values 0.956 | locus YNL197C, strain WHI3, hits give low values 1 | locus YNL209W, strain ssb2, hits give low values 0.998 | locus YNL224C, strain SQS1, hits give low values 0.996 | locus YNL233W, strain BNI4, hits give low values 1.01 | locus YNL248C, strain rpa49, hits give low values 1.01 | locus YNL250W, strain rad50, hits give low values 0.987 | locus YNL271C, strain bni1, hits give low values 0.991 | locus YNL298W, strain CLA4, hits give low values 1 | locus YNL307C, strain MCK1, hits give low values 0.999 | locus YNL322C, strain KRE1 (second series), hits give low values 0.993 | locus YNL322C, strain KRE1, hits give low values 1 and 1.01 | locus YNR049C, strain mso1, hits give low values 1 | locus YNR052C, strain pop2, hits give low values 0.999 | locus YOL006C, strain TOP1, hits give low values 1.03 | locus YOL012C, strain htz1 0.74 | locus YOL147C, strain pex11, hits give low values 0.993 | locus YOR001W, strain rrp6, hits give low values 1.04 | locus YOR061W, strain CKA2, hits give low values 1 | locus YOR069W, strain VPS5, hits give low values 1.01 | locus YOR070C, strain gyp1, hits give low values 0.994 | locus YOR080W, strain dia2, hits give low values 1 | locus YOR083W, strain WHI5 (second series), hits give low values 0.981 | locus YOR083W, strain WHI5, hits give low values 0.988 | locus YOR106W, strain vam3, hits give low values 1.01 | locus YOR136W, strain idh2, hits give low values 0.997 | locus YOR144C, strain elg1, hits give low values 0.994 | locus YOR184W, strain ser1, hits give low values 0.994 | locus YOR231W, strain MKK1, hits give low values 0.972 | locus YOR265W, strain rbl2, hits give low values 0.997 | locus YOR270C, strain vph1, hits give low values 1.03 | locus YOR290C, strain snf2, hits give low values 0.956 | locus YOR316C, strain cot1, hits give low values 0.996 | locus YPL051W, strain arl3, hits give low values 1 | locus YPL055C, strain LGE1, hits give low values 1.02 | locus YPL078C, strain atp4, hits give low values 0.994 | locus YPL106C, strain sse1, hits give low values 0.979 | locus YPL240C, strain hsp82, hits give low values 1 | locus YPL241C, strain CIN2, hits give low values 1.01 | locus YPL256C, strain CLN2, hits give low values 0.986 | locus YPR119W, strain clb2, hits give low values 0.992 | locus YPR141C, strain kar3, hits give low values 1 | locus YPR163C, strain tif3, hits give low values 0.994 | locus YPR167C, strain met16, hits give low values 1 | strain wtn01, hits give low values 0.984
